Inconclusive results are not listed. Unmarked numbers belong to inactive results. Active and inactive are the calls of the source. Calls come from the whole dose curve.
Test: Cell Viability - SK-N-SH (AID 435);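 note: compound exposure lasted 40 h at 37 °C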
Settings: SK-N-SH neuroblastoma cell viability qHTS
Description: NIH Chemical Genomics Center [NCGC]
NIH Molecular Libraries Screening Centers Network [MLSCN]
National Institutes of Environmental Health Sciences [NIEHS]
National Toxicology Program [NTP]
We have developed a 1536-well cell-based assay for quantitative high throughput screening (qHTS) against a number of cell lines to determine in vitro cytotoxicity of small molecules. This particular assay uses the SK-N-SH cell line which is derived from human neuroblastoma.
NCGC Assay Protocol Summary:
The CellTiter-Glo luminescent cell viability assay (Promega) is a homogeneous method to measure the number of viable cells in culture. The end point readout of this assay is based on quantitation of intracellular ATP, an indicator of metabolic activity, using the luciferase reaction. Luciferase catalyzes the oxidation of beetle Luciferin to oxyluciferin and light in the presence of ATP. The luminescent signal is proportional to amount of ATP present.
Using the CellTiter-Glo luminescent cell viability assay, the amount of cellular ATP was measured in the SK-N-SH cell line with complete culture medium following compound treatment for 40 hours. The assay was performed in opaque white Kalypsys 1536-well plates. In the screen, tamoxifen and doxorubicin were used as positive controls. Library compounds were measured for their ability to cause acute toxicity in the cell line, as reflected by a decrease in intracellular ATP levels, in a concentration-dependent manner. Data were normalized to the controls for basal activity (DMSO only) and 100% inhibition (100 uM tamoxifen). AC50 values were determined from concentration-response data modeled with the standard Hill equation.
qHTS protocol fo CellTiter Glo SK-N-SH cellular assay
[Step] [Parameter] [Value] [Description]
1. Reagent; 5 uL; 1500 SK-N-SH cells/well
2. Time; 5 hr; 37 °C incubation
4. Controls; 23 nL; Tamoxifen 0.34 uM to 100 uM & Doxorubicin 0.02 nM to 100 uM
5. Time; 40 hr; 37 °C incubation
6. Reagent; 5 uL; CellTiter Glo reagent
7. Time; 20 min; Room Temperature
8. Detection; Luminescence; Viewlux plate reader
Keywords: cell viability, cytotoxicity, SK-N-SH cell line, luminescence, NTPHTS, NTPHTS_NCGC, NIEHS, EPA, DSSTox, MLSMR, MLSCN, NIH Roadmap, qHTS, NCGC
Potency is the fitted concentration of half-maximal effect.

Row | SMILES | Potency
1 | CC/C(=C(\c1ccccc1)c1ccc(OCCN(C)C)cc1)c1ccccc1 | 49.1 µM (active)
2 | O=c1c(-c2ccc(O)cc2)coc2cc(O)ccc12 | > 92 µM
3 | CCn1cc(C(=O)O)c(=O)c2ccc(C)nc21 | > 92 µM
4 | CCCNC(=O)NS(=O)(=O)c1ccc(Cl)cc1 | > 92 µM
5 | O=C1NC(=O)C(c2ccccc2)(c2ccccc2)N1 | > 92 µM
6 | CC(=O)c1ccc(S(=O)(=O)NC(=O)NC2CCCCC2)cc1 | > 92 µM
7 | O=C(O)Cc1cccc2ccccc12 | > 92 µM
8 | CCCCC1C(=O)N(c2ccccc2)N(c2ccccc2)C1=O | > 92 µM
9 | O=c1c(O)c(-c2ccc(O)cc2)oc2cc(O)cc(O)c12 | > 92 µM
10 | CC1=C(/C=C/C(C)=C/C=C/C(C)=C/C(=O)Nc2ccc(O)cc2)C(C)(C)CCC1 | 7.43 µM (active)
11 | CN(C)CCC(c1ccccc1)c1ccccn1 (configuration not stated) | > 92 µM
12 | O=c1[nH]cnc2c1ncn2[C@H]1CC[C@@H](CO)O1 | > 92 µM

Reference: PubChem BioAssay (NCATS)
